CHT PAM: CHT positive allosteric modulators, primary screen, cell-based, membrane potential dye, choline EC20. High affinity choline transporter 1 (Homo sapiens), Q9GZV3. CHT-expressing cells; stronger effect = higher value; LV-AA mutant CHT in HEK293 cells. B-score at 10 µM. actives 0.49% (n = 310,000). AID 488977, 2010;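 active = initial fluorescence not abnormally high and integrated response B-score, plate-corrected, over 3 SD above library mean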
MEKK2wt PB1 HTS: modulators of MEK5 binding to wildtype MEKK2, primary screen, biochemical, multiplex bead flow cytometry, Alexa488-MEK5; Mitogen-activated protein kinase kinase kinase 2 (Homo sapiens), Q9Y2U5; Alexa488-MEK5 binding to MEKK2 WT; actives lie on both sides; binding response (% of control), % at 10 µM; actives 1.1% (n = 290,000); in the data active = binding response below about 67% or above about 130%
Mot1-301 SUMO: yeast Mot1-301 growth rescue at high temperature, primary screen, SUMOylation pathway inhibitor project, S. cerevisiae, ATP luminescence, 38.5C. S. cerevisiae Mot1-301 growth rescue; percent above DMSO median, 100 means doubled. growth rescue, % at 18.8 µM. actives 1% (n = 320,000);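 active = every valid replicate shows activation above 250% relative to neutral control wells; inactive = the rest, any valid replicate at or below 250%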;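 also: OY570 slx delta 5 strain wells were the positive control but not used for scaling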
MEKK3 PB1 HTS: modulators of MEKK3-MEK5 PB1 binding, primary screen, biochemical, wildtype MEKK3, multiplex bead flow cytometry, Alexa488-MEK5; bead-based flow cytometry, Alexa488-MEK5 binding to MEKK3; actives lie on both sides; 0 = blocked by unlabeled MEK5, 100 = vehicle; binding response (% of control), % at 10 µM; actives 1.4% (n = 290,000);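 active = binding response more than 3 SD above or below the average of its plate-row segment, actives on both sides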;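 also: Alexa488 bead fluorescence after subtracting the streptavidin-only scavenger bead signal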
Target sequence (Q99759 whole entry, looked up): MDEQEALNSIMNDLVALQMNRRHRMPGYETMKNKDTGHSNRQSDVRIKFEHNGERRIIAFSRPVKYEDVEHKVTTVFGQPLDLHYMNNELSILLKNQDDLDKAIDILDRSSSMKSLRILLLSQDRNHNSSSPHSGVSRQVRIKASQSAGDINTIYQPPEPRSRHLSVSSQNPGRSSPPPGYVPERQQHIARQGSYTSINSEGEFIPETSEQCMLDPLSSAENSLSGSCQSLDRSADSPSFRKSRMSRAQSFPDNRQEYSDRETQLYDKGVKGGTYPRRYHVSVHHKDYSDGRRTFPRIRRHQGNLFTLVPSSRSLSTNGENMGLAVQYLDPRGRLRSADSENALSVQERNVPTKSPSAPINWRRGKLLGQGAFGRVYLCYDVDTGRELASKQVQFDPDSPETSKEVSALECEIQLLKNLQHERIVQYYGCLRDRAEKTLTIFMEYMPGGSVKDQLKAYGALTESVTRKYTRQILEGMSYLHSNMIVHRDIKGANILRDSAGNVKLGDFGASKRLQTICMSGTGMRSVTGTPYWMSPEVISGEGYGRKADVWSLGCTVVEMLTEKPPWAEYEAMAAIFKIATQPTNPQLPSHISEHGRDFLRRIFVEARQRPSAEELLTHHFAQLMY
MEKK2 mut-MEK5: MEK5 binding signal on mutant MEKK2 PB1, primary screen, biochemical, multiplex bead flow cytometry, Alexa488-MEK5; Alexa488-MEK5 binding to MEKK2 mutant; percent response, % at 10 µM; AID 1530, 2009; actives 0.35% (n = 290,000); in the data active = percent response above about 24%, passing the limit was not always enough
CHT block: inhibitors of human choline transporter CHT | High affinity choline transporter 1 (Homo sapiens), Q9GZV3 | CHT-expressing cells, membrane potential dye, choline response; stronger effect = lower value | B-score at 10 µM | actives 0.86% (n = 310,000) | AID 488975, 2010;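 active = B-score over 3 SD under the library average, and starting fluorescence ratio not unusually high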;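 also: choline stimulus applied at its EC90 after an EC20 pre-addition; B-score computed on integrated fluorescence ratio after choline addition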
MEKK2wt confirm: modulators of MEK5 binding to wildtype MEKK2, confirmation, biochemical, single concentration, multiplex bead flow cytometry; shares compounds with MEKK3 PB1 HTS; Alexa488-MEK5 binding to MEKK2 WT; actives lie on both sides; binding response (% of control), % at 10 µM; actives 2.4% (n = 5,900); AID 1892, 2009; in the data active = binding response below about 16% or above about 210%; inactive = in between
MEKK2mut confirm: mutant MEKK2 PB1-MEK5 binding signal retest – biochemical, single concentration, multiplex bead flow cytometry, confirmation. shares compounds with MEKK3 PB1 HTS. Alexa488-MEK5 binding to MEKK2 mutant. percent response, % at 10 µM. actives 2% (n = 5,900); in the data active = percent response mostly above about 71%, no sharp cut-off; inactive = mostly below about 38%;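 also: higher means compound restores mutant binding toward wildtype level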
MEKK3 confirm: MEKK3 wild-type PB1 binding to MEK5, inhibitors, confirmation, biochemical, bead multiplex flow cytometry, single concentration, wildtype | binding response (% of control), % at 10 µM | shares compounds with MEKK3 PB1 HTS | AID 1894, 2009 | actives 1.8% (n = 5,900) | Alexa488-MEK5 binding to MEKK3; stronger effect = lower value;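 active = binding response below 72% of control, or above a set upper limit, though filed actives all read lower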;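 also: 100% = DMSO only wells and 0% = binding blocked by excess unlabeled MEK5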
The depositor's hits bear a star; i = inactive; . = no result shown; ! = a repeat was not active; [ ] = dose if it differs, or a comment. Compounds with a hit are over-represented: about 4.1% of the library has one in this group of screens.

SMILES | CHT PAM | MEKK2wt PB1 HTS | Mot1-301 SUMO | MEKK3 PB1 HTS | MEKK2 mut-MEK5 | CHT block | others
O=C(Cc1ccc(N(CCCl)CCCl)cc1)NC(Cc1ccc(Cl)cc1)C(=O)O (stereo not drawn) | i | 111.0 | -6.8 | 110.0 | 5.0 | i
CCOP(=O)(Cc1cc(C(C)=O)c(C)o1)OCC | i | 93.0 | -6.4 | 93.0 | -4.0 | i
CN1C(=O)C(=Cc2sc(=O)n(-c3ccccc3)c2N2CCCCC2)C(=O)N(C)C1=O | . | 99.0 | . | 97.0 | 1.0 | .
COC(=O)C1=C(c2ccc(C(C)=O)cc2)C[C@@H]2CC[C@H]1N2C(=O)NC(C)C | . | . | 1.1 | . | . | .
CC(=O)N1N=C2C3CCN(CC3)C2C1c1ccccc1 (stereo not drawn) | i | -2.0*[inhibitor] | 91.3 | 1.0*[inhibitor] | -21.0 | i | MEKK2wt confirm=99.0;MEKK2mut confirm=1.0;MEKK3 confirm=104.0
Cc1cccc(CNCCc2c[nH]c3ccccc23)c1 | i | 134.0 | 285.6* | 102.0 | 2.0 | i
COc1ccc(/C=C/C(=O)c2c(O)n(CCC3=CCCCC3)c(=O)[nH]c2=O)cc1OC | i | 100.0 | 241.1 | 104.0 | -5.0 | i
CN1CC[C@]2(c3cccc(O)c3)Cc3nc4ccccc4cc3C[C@H]2C1 | . | 114.0 | . | 62.0*![inhibitor] | 3.0 | .
Cc1cccc(N2C(=O)NC(=O)/C(=C\c3ccc4c(c3)CCCN4Cc3ccccc3)C2=O)c1 | i | 146.0* | 24.5 | 139.0* | 159.0* | i | MEKK2wt confirm=86.0;MEKK2mut confirm=-24.0;MEKK3 confirm=93.0
O=c1[nH]c(=O)n(-c2cccc3ccccc23)c(O)c1/C=N/N1CCCCC1c1cccnc1 (stereo not drawn) | i | 106.0 | -11.5 | 134.0* | 0.0 | i | MEKK2wt confirm=102.0;MEKK2mut confirm=-2.0;MEKK3 confirm=102.0
CC1=NN(c2ccccc2)C(=O)C1/C=C1/C(=O)NC(=O)N(c2cccc(C)c2)C1=O (stereo not drawn) | . | 104.0 | . | 100.0 | 11.0 | .
N#CC(C#N)=C(N)c1cccnc1 | i | 57.0 | -14.7 | 46.0*[inhibitor] | -45.0 | i | MEKK2wt confirm=98.0;MEKK2mut confirm=-6.0;MEKK3 confirm=97.0
Cc1ccc(C)c(-n2c(C)nc3ccccc3c2=O)c1 | i | 106.0 | 167.3 | 102.0 | 5.0 | i
CC/C(=C\C=C\[C@@H]1C=C[C@@H]2CCC[C@H]2[C@@H]1C(=O)c1ccc[nH]1)[C@@H]1O[C@@H]([C@@H](C)C(=O)O)CC[C@@H]1C | i | 87.0 | 172.4 | 81.0 | -2.0 | -5.48*
COC(=O)C1=CO[C@@H](C)[C@@H]2CN3CC[C@]4(C(=O)Nc5ccccc54)[C@@H]3C[C@H]12 | i | 98.0 | -7.0 | 138.0* | 19.0 | i
CN(C(=O)Oc1ccc([N+](=O)[O-])cc1)c1ccccc1 | i | 95.0 | 139.5 | 73.0*[inhibitor] | -1.0 | i | MEKK2wt confirm=97.0;MEKK2mut confirm=-4.0;MEKK3 confirm=101.0
CCOc1cccc(=NC2CCCCC2)c2c(C)n(C)c(C)c12 | i | 113.0 | 4.8 | 106.0 | 9.0 | i
COc1ccc2c(c1)NP(=S)(Oc1ccccc1)N2 (stereo not drawn) | i | 94.0 | -2.0 | 100.0 | 3.0 | i
COC(=O)C1=C(c2cccc(OCc3ccccc3)c2)C[C@@H]2CC[C@H]1N2C(=O)NCc1ccc2[nH]ccc2c1 | . | . | 15.6 | . | . | .
CC(C)C(=O)Nc1ccc(N2CCN(C)CC2)c(F)c1 | i | 91.0 | 423.1* | 100.0 | -6.0 | i
COP(=O)(C#Cc1ccccc1)C(O)c1ccc(Br)cc1 (stereo not drawn) | i | 105.0 | -3.8 | 109.0 | 0.0 | i
COC(=O)C(O)(c1ccc(NC(=O)c2cccs2)cc1)C(F)(F)F (stereo not drawn) | i | 102.0 | 9.3 | 106.0 | 6.0 | i
C[C@]12CCC3C(CC[C@H]4C[C@H](O)CC[C@]34C)C1CCC2=O (stereo partly drawn) | . | . | -1.5 | . | . | .
COc1ccc(CNCCc2cccc(F)c2)c2ccccc12 | i | 151.0* | -16.7 | 113.0 | 16.0 | -7.24* | MEKK2wt confirm=117.0;MEKK2mut confirm=10.0;MEKK3 confirm=103.0
Cc1nn(CC(C)C)c(Cl)c1C(=O)NC1CCC(C)CC1 (stereo not drawn) | i | . | -19.4 | . | . | i
SMILES | CHT PAM | MEKK2wt PB1 HTS | Mot1-301 SUMO | MEKK3 PB1 HTS | MEKK2 mut-MEK5 | CHT block | others
CN1CCN(c2nc3ccccn3c(=O)c2C=C2C(=O)N(C)C(=O)N(C)C2=O)CC1 | i | 111.0 | 44.1 | 135.0* | 1.0 | i
C=C(C)CN1CC[C@]23c4c5ccc(O)c4O[C@H]2c2[nH]c4ccccc4c2C[C@@]3(O)C1C5 | i | 97.0 | -12.8 | 96.0 | 1.0 | -5.31*
O=C(Cc1ccccc1)OCCNC(=O)c1cccnc1 | i | 106.0 | 91.1 | 114.0 | 6.0 | i
O=c1[nH]c(=O)n(C2CCCCC2)c(O)c1/C=N/N1CCCCC1c1cccnc1 (stereo not drawn) | i | 102.0 | -16.0 | 102.0 | 0.0 | i
COc1ccc2c(c1)/C(=C/c1cnc[nH]1)C(=O)N2 | 8.82* | 104.0 | -23.0 | 104.0 | 7.0 | i
COc1ccc2c3c([nH]c2c1)C(C)NCC3 (stereo not drawn) | i | 1.0* | -2.2 | 94.0 | 48.0 | i
COc1cc(OC)c(OC)cc1CNCCc1cccc(F)c1 | i | 103.0 | -3.4 | 104.0 | 10.0 | i
Cc1cc(NCCN)nc2ccccc12 | 11.5* | . | -13.5 | . | . | i
C/C=C(\C)C(=O)OC1C(C)=C2C(C1OC(=O)CCCCC)C(C)(OC(C)=O)CC(OC(=O)CCC)C1(O)C2OC(=O)C1(C)O (stereo not drawn) | 8.01* | 95.0 | -13.8 | 104.0 | 1.0 | i
